The values below come from PubChem BioAssay (NCATS).

Test [1] concerns CRL-7250. The test is described as follows: Cytotoxic Profiling of Annotated Libraries Using Quantitative High-Throughput Screening (AID 1296008). Further: nearly all actives have a fitted effect of over 60% in size. The note with it: Five cell lines viability, CellTiter-Glo ATP luminescence, 48-72 h; max response: stronger effect = lower value. The gist of the method: (§1)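 Compounds were pin-transferred onto cells and incubated 48 or 72 hr at 37 degree Celsius, 95% humidity. CellTiter-Glo was added, plates sat 10 min at room temperature, then ATP-coupled luminescence was imaged as the viability read-out.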
A general note: ATP-based viability assays read luminescence as a measure of living cells.

Test [2] concerns HEK293. Described as above. The conditions noted are these: Five cell lines viability, CellTiter-Glo ATP luminescence, 48-72 h; max response: stronger effect = lower value. In a few lines:
as §1

Test [3] has as its system HaCat. The test is described as above. The conditions noted are these: Five cell lines viability, CellTiter-Glo ATP luminescence, 48-72 h; max response: stronger effect = lower value. In a few lines:
as §1

Test [4] deals with KB-3-1. The description is as above. The conditions noted are these: Five cell lines viability, CellTiter-Glo ATP luminescence, 48-72 h; max response: stronger effect = lower value. In a few lines:
as §1

Test [5] relates to NIH3T3. The description is as above. The note with it: Five cell lines viability, CellTiter-Glo ATP luminescence, 48-72 h; max response: stronger effect = lower value. In a few lines: as §1
Test [6] relates to HACAT. Put plainly: qHTS assay to identify novel small-molecules to repurpose for Merkel cell carcinoma treatment (AID 1296009). Further: nearly all actives have a fitted effect of over 60% in size. The conditions noted are these: MCC and control cell lines, CellTiter-Glo viability, 72 h; at 44.8 µM (top of the series) unless noted. In a few lines: (§2)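 Viability readout: ATP luminescence (CellTiter-Glo) after 72 hr drug exposure at 37 degree celsius. Dose-response format was 8 points for NPC and 11 points for MIPE; data normalized to in-plate controls.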
(In general: Quantitative high-throughput screening tests each substance at several concentrations.)

Test [7] relates to MCC-13. The test is described as above. The conditions noted are these: MCC and control cell lines, CellTiter-Glo viability, 72 h; series mostly up to 46 µM. The gist of the method:
as §2

The test system of test [8] is MCC-26. The test is described as above. The note with it: MCC and control cell lines, CellTiter-Glo viability, 72 h; series mostly up to 46 µM. In a few lines:
as §2

Test [9] concerns MKL-1. The test is described as above. The note with it: MCC and control cell lines, CellTiter-Glo viability, 72 h; series mostly up to 46 µM. In a few lines:
as §2

Test [10] deals with MKL-2. Described as above. The note with it: MCC and control cell lines, CellTiter-Glo viability, 72 h; series mostly up to 46 µM. In a few lines: as §2
Test [11] deals with WaGa. Described as above. The note with it: MCC and control cell lines, CellTiter-Glo viability, 72 h; series mostly up to 46 µM. In a few lines:
as §2

The subject of test [12] is C33A. Put plainly: Primary qHTS to identify gynecologic anti-cancer compounds using libraries of approved drugs and bioactive compounds (AID 1345084). Further: nearly all actives have a fitted effect of over 55% in size. The note with it: Gynecologic cancer cell panel viability, ATPlite luminescence, 48 h; series mostly up to 57.5 µM. The gist of the method: (§3)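 Five-point cytotoxicity, 48 h drug exposure at 37 C, 5% CO2, on cells seeded 16 h beforehand. ATP content read by ATPlite luminescence.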

In test [13] the test system is CAOV3. The description is as above. The conditions noted are these: Gynecologic cancer cell panel viability, ATPlite luminescence, 48 h; series mostly up to 57.5 µM. The gist of the method: as §3
Test [14] concerns CASKI. Described as above. The conditions noted are these: Gynecologic cancer cell panel viability, ATPlite luminescence, 48 h; series mostly up to 57.5 µM. In a few lines: as §3
The subject of test [15] is Es-2. The test is described as above. The conditions noted are these: Gynecologic cancer cell panel viability, ATPlite luminescence, 48 h; series mostly up to 57.5 µM. The gist of the method:
as §3

Test [16] has as its system HeLa. The test is described as above. The conditions noted are these: Gynecologic cancer cell panel viability, ATPlite luminescence, 48 h; series mostly up to 57.5 µM. In a few lines: as §3
For test [17], the system named is CRL-7250. Put plainly: qHTS assay to identify novel small-molecules to repurpose for Merkel cell carcinoma treatment (AID 1296009). Further: nearly all actives have a fitted effect of over 60% in size. The note with it: MCC and control cell lines, CellTiter-Glo viability, 72 h; at 44.8 µM (top of the series) unless noted. In a few lines:
as §2

The test system of test [18] is UISO. The description is as above. The note with it: MCC and control cell lines, CellTiter-Glo viability, 72 h; series mostly up to 46 µM. In a few lines: as §2
Test [19] deals with NIH3T3. The test is described as above. The note with it: MCC and control cell lines, CellTiter-Glo viability, 72 h; at 44.8 µM (top of the series) unless noted. The gist of the method:
as §2

Test [20] deals with HEK293T. Described as above. The note with it: MCC and control cell lines, CellTiter-Glo viability, 72 h; at 44.8 µM (top of the series). The gist of the method:
as §2

The structures appear in SMILES notation. Several values for one entry are separate records, joined by “and”; a condition that tells them apart may be missing. Equal entries are not always repeated. Records with an inconclusive call do not appear. A number with no mark means an inactive call. Activity calls are given as the source filed them. The call rests on the fitted dose curve; in most records, active means well fitted curve in the direction sought with a large enough effect; inconclusive means small, poorly fitted or top-dose-only effect, or another doubt; inactive means no such curve, though single readings can be large; an effect the other way counts as inactive or inconclusive.
On the % scale 0 is the no-effect control and ±100 the full control effect; potency means the concentration at half of the fitted maximal effect.

For `C[C@@H]1CC[C@H]2[C@@H](C)C(=O)O[C@@H]3O[C@@]4(C)CC[C@@H]1[C@]32OO4`, the max response in test [1] is -4.21%; in [4], -14.6%; in test [5], -3.92%. Further, in [2], the Potency is 2370 nM (active). Moreover, the call in test [3] and in test [6] was inactive. Besides, the Potency result in [7], in [8], in [9], in [10], in [11] and in test [12] was “inactive” throughout. For the same compound, the Potency entry in test [13], in [14], in test [15] and in test [16] was “inactive” each time.
Regarding `CC(Cc1ccccc1)NCCCCl` (centres undefined), the outcome in [1], in test [3], in [17] and in test [6] was inactive. The max response in [2] is 0.613%; in test [5], 3.33%. Also, the Potency result in test [7], in test [8], in test [9], in test [18], in test [11] and in test [12] was “inactive” each time. The Potency entry in test [13], in [14], in [15] and in test [16] was “inactive” throughout.
Turning to `C[C@@H]1C[C@@H]([C@H](O)CC2CC(=O)NC(=O)C2)C(=O)[C@@H](C)C1`, the Potency was 1.33 µM (active) and 833 nM (active) in [1]; 469 nM (active) in [2]; 2350 nM (active) in test [3]; 3.66 µM (active) and 1.48 µM (active) in [4]; 473 nM (active) and 235 nM (active) in [5]; 944 nM (active) and 4.69 µM (active) in test [7]. Moreover, the Potency in test [9] is 1660 nM (active); in test [10] it was 2090 nM (active); in test [18] it was 1.06 µM (active) and 1.18 µM (active); in [11], 5900 nM (active); in [13] it was 25100 nM (active); in test [15] it was 794 nM (active).
For the compound `O=C(O)CCCCCCNC1c2ccccc2CCc2ccccc21`, the max response is -2% in test [1]; 2.21% in test [2]; 0.465% in test [3]; 7.47% in test [4]; 1.62% in test [5]. Further, the Potency entry in test [7], in [8], in test [9], in test [10], in test [11] and in [12] was “inactive” in each case. Besides, the Potency result in test [13], in [14], in test [15] and in [16] was “inactive” throughout.
`COP(=O)(OC)OC=C(Cl)Cl`: the call in [1], in test [5], in test [17] and in [19] was inactive. Moreover, the max response was -1.59% in test [2] and -7.81% in test [3]. In addition, the Potency result in [7], in test [8], in test [9], in test [10], in test [18] and in test [11] was “inactive” each time. Also, the Potency entry in [12], in test [13], in [14], in test [15] and in [16] was “inactive” in each case.
On to `CN1[C@@H]2CC[C@H]1CC(OC(=O)c1cc(Cl)cc(Cl)c1)C2` (some centres undefined), for which the max response is -20.4% in test [1], 3.49% in [3] and -13.9% in [4]. The Potency in [2] was 26600 nM (active). Moreover, the Potency entry in test [7], in [8], in test [9], in test [10], in test [18] and in test [11] was “inactive” throughout. For the same compound, the Potency entry in test [12], in [14], in test [15] and in test [16] was “inactive” in each case.
As to `CCc1ccc(C2CCNCC2)cc1`, the result in [1], in test [3], in test [17] and in test [6] was inactive. Further, the max response in [2] was -21.3%; in test [5], 1.66%. Moreover, the Potency entry in [7], in [8], in test [9], in test [10], in test [18] and in [11] was “inactive” in each case. For the same compound, the Potency result in [12], in test [13], in [14], in test [15] and in test [16] was “inactive” in each case.
Take `CCN(Cc1ccc(Cl)nc1)/C(=C/[N+](=O)[O-])NC`: the max response in test [1] is -14.2%; in test [5], 3.9%. Further, the result in test [2], in test [3], in test [6] and in [20] was inactive. Also, the Potency entry in test [7], in test [8], in [9], in test [10], in test [18] and in [11] was “inactive” in each case. Besides, the Potency entry in [12], in test [14], in [15] and in [16] was “inactive” in each case.
As to `COP(=S)(OC)Oc1ccc(Sc2ccc(OP(=S)(OC)OC)cc2)cc1`, the max response in test [1] was -0.305%; in [2], 3.86%; in test [3], -8.51%; in test [4], 1.06%. The result in [5] and in test [19] was inactive. Besides, the Potency entry in test [7], in test [8], in test [9], in test [10], in test [18] and in test [11] was “inactive” each time. For the same compound, the Potency entry in test [12], in test [14], in test [15] and in test [16] was “inactive” throughout.
With `CCCCCCCCC(=O)NCc1ccc(O)c(OC)c1`, the max response in [1] was -16.7%; in test [2] it was -94.9%; in test [3], -25.6%; in test [4], -3.93%; in test [5], -70.4%. In addition, the Potency entry in test [7], in [8], in [9], in test [10], in test [18] and in [11] was “inactive” throughout. Also, the Potency result in [13], in [14] and in test [16] was “inactive” in each case.
Take `ClCCCN1CCN(c2cccc(Cl)c2)CC1`: the outcome in test [1], in [2], in test [3], in test [5], in test [17] and in [6] was inactive. The call in [20] and in test [19] was inactive. Further, the Potency result in [7], in [8], in test [9], in test [10], in [18] and in [12] was “inactive” throughout. Also, the Potency result in [13], in test [14], in test [15] and in [16] was “inactive” each time.
Regarding `CC(C)NCC(O)c1ccc(N)c(C#N)c1` (centres undefined), the max response in test [1] is 3.52%; in test [3], -0.104%; in [4], -10.3%; in [5], 2.77%. The compound was called inactive in [2] and in [20]. For the same compound, the Potency entry in test [7], in test [8], in test [9], in test [10], in test [18] and in [11] was “inactive” in each case. The Potency entry in test [12], in test [14], in [15] and in test [16] was “inactive” in each case.
For `C[C@@H]1CN(C2CCC(C#N)(c3ccc(F)cc3)CC2)CC[C@]1(C(=O)O)c1ccccc1` (some centres undefined), the compound was classed as inactive in test [1], in test [5] and in test [19]. For the same compound, the max response in test [2] was -6.67%; in test [3], 3.21%; in test [4] it was -4.01%. Further, the Potency entry in [7], in [8], in [9], in test [10], in test [18] and in test [11] was “inactive” in each case. The Potency entry in test [12], in test [13], in [14], in test [15] and in test [16] was “inactive” throughout.
